For 57 compounds, inhibition results are on record in PubChem BioAssay AID743445 (Broad Institute, 2014).

The campaign covered roughly 310,000 compounds. About 1,700 (0.55%) were called active. No stated cut-off is given here; in the data, active means inhibition above about 50%; inactive means the rest. The entries come from a sample that favours actives as a whole.

For the assay, the target named is Histone-lysine N-methyltransferase NSD2 (Homo sapiens) (UniProt O96028). Kind of assay: blockers of NSD2 lysine methylation activity – biochemical, AlphaScreen, single concentration, set 2, primary screen (AID 743445). As to conditions: NSD2 peptide methylation, 120 min, at 12.5 µM, hits give high values.
Chain of Histone-lysine N-methyltransferase NSD2 (Homo sapiens) (O96028 whole entry, looked up): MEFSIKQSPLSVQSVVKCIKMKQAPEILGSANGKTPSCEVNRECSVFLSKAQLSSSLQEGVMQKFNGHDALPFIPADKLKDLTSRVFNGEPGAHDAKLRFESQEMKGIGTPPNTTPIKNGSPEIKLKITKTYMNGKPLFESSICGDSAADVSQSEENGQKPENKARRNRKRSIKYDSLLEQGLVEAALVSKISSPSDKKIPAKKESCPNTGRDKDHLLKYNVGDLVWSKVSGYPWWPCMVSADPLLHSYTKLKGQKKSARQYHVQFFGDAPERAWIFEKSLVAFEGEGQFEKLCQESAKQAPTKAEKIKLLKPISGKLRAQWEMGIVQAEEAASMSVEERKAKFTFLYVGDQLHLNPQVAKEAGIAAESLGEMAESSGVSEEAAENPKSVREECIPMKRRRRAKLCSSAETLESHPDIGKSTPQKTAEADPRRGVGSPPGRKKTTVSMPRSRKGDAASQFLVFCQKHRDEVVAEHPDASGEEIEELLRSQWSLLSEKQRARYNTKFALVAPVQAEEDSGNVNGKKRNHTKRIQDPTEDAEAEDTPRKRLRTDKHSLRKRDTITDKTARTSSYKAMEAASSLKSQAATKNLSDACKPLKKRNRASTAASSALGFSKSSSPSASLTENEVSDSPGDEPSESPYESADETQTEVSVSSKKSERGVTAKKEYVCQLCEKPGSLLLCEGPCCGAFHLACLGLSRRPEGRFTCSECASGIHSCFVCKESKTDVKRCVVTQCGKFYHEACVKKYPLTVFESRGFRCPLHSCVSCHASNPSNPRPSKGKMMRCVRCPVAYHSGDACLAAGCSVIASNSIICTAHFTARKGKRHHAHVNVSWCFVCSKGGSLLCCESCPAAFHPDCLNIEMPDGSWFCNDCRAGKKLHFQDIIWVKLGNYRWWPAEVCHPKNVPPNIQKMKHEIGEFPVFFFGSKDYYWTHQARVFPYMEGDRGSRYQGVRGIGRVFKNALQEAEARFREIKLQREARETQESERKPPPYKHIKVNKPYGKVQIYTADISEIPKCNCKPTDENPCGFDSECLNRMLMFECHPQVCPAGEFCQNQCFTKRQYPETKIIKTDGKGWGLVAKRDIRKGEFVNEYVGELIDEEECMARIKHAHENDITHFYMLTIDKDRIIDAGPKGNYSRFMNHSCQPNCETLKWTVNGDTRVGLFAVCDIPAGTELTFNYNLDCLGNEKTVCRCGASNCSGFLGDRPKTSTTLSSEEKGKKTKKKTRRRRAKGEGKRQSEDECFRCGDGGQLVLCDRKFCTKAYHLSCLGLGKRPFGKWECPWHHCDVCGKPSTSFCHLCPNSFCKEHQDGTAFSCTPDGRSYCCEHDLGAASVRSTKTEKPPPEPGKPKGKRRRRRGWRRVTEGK
As a reminder, the inhibition is the drop in the measured response relative to a control, in per cent. On to `Oc1ccc2ccccc2c1N=Nc1nccs1`, for which the inhibition is 34.1% (inactive). For `COc1ccc(S(=O)(=O)/N=C2\C=C(NS(=O)(=O)c3ccccc3)C(=O)c3ccccc32)cc1`, the inhibition is 116% (active). The figure for `O=C(CN1CCC(NC(=O)NCc2ccccc2)CC1)Nc1ccc2c(c1)OCCO2` is -3.14% (inactive). On to `Cc1ccc(/C=N/NC(=O)c2cc3ccccc3cc2O)o1`, for which the inhibition was 50% (active).

`COc1ccc(/C=N/Nc2cc(N3CCOCC3)nc(C)n2)c(OC)c1`: the inhibition is 7.29% (inactive).

As for `COc1ccc(S(=O)(=O)NC(C)C)cc1C(=O)NC1CCCCC1`, the inhibition was 0.027% (inactive). With `COc1ccc(-n2c(SCC(=O)NC3CCCC3)nnc2-c2ccncc2)cc1`, the inhibition is 7.3% (inactive). As for `CCC(NC(=O)C1C2C=CC3(CN(Cc4ccccc4)C(=O)C13)O2)c1ccccc1` (configuration not stated), the inhibition was -0.276% (inactive). The figure for `C=CCc1cccc2cc(C(=O)Nc3ccc(NC(C)=O)cc3)c(=O)oc12` is 52.4% (active). The figure for `Cc1ccc(NC(=O)c2cc(C)nn2-c2ccccc2)c(C)c1` is -1.54% (inactive). `COc1ccc(S(=O)(=O)N2CCCC(C(=O)NCCCn3ccnc3)C2)cc1OC` (configuration not stated): the inhibition was 57.8% (active). On to `CC(C)(C)c1ccc(CSc2nnc(-c3cccs3)o2)cc1`, for which the inhibition was -3.66% (inactive). `NC(Cc1ccc(F)cc1)c1csc(Nc2nncc3ccccc23)n1` (configuration not stated): the inhibition was -3.48% (inactive). Consider `O=C(CSc1nnnn1-c1ccccc1)NCc1ccco1`, for which the inhibition was -2.53% (inactive). The same measure for `O=C(NCc1cccs1)C1CCN(S(=O)(=O)c2ccccc2[N+](=O)[O-])CC1`: -1.94% (inactive). Consider `CC(C)Nc1nc(NCCOc2ccccc2Cl)c2sccc2n1`, for which the inhibition was 2.58% (inactive).

`COc1ccc(C(C)NC(=O)C23CC4CC(CC(C4)C2)C3)cc1` (configuration not stated): the inhibition was 0.365% (inactive).

On to `CCOC(=O)[C@]12CCCC=C1N(CCC1=CCCCC1)C(=O)[C@H](CC(=O)NCCCCc1ccccc1)C2`, for which the inhibition was 1.69% (inactive). The figure for `CCN1CCN(C(=O)C2CCCN(S(=O)(=O)c3ccc(OC)c(OC)c3)C2)CC1` (configuration not stated) is -0.758% (inactive). For the compound `CN(CC(=O)Nc1ccc(F)cc1)C(=O)c1ccc(-c2ccc(Cl)cc2)o1`, the inhibition was -0.366% (inactive). As to `COc1ccccc1N(C)S(=O)(=O)c1ccc(C(=O)NC2CCCCCC2)cc1`, the inhibition was 50.3% (active).

With `Cc1ccccc1NC(=O)Cn1nnc(-c2ccccc2F)n1`, the inhibition is -1.41% (inactive). The same measure for `CC(=O)NC(c1ccccc1)c1nc(-c2cccc(C(C)C)c2)cs1` (configuration not stated): 3.74% (inactive); for `O=C(NCCCN1CCOCC1)c1cc(-c2cccc(O)c2)on1`: -0.66% (inactive); for `CS(=O)(=O)N(CC(=O)NCc1ccco1)c1ccc2c(c1)OCO2`: 65.1% (active). For the compound `CCNC(=O)C1(C)CCN(C(=O)c2ccccc2)C1` (configuration not stated), the inhibition was -2.2% (inactive). The same measure for `CCN1CCCC1CNc1ncnc2c1[nH]c1ccc(F)cc12` (configuration not stated): 74.6% (active); for `O=C(CSc1nnc(COc2ccccc2)n1-c1ccc(Cl)cc1)Nc1ccc2c(c1)OCO2`: -1.07% (inactive). In the case of `CCOc1ccc(/C=C/C(=O)OCC(=O)c2ccccc2OC)cc1OC`, the inhibition was -0.606% (inactive). Take `CCOC(=O)C(=O)N(Cc1ccccc1)c1ccccc1C(=O)Nc1cc(OC)ccc1OC`: the inhibition is 3.11% (inactive). Take `C=CCn1c2c(c3ccccc31)CCC2`: the inhibition is 1.47% (inactive). In the case of `COc1cc(NC(=O)COC(=O)c2ccc([N+](=O)[O-])s2)cc(OC)c1OC`, the inhibition is 72.8% (active). The figure for `O=C(NC1CCCCCC1)C1CCN(C(=O)c2ccc(Cl)cc2)CC1` is -0.793% (inactive); for `CN(C)S(=O)(=O)c1cccc(NC(=O)COC(=O)/C=C/c2cccs2)c1` it is -17% (inactive); for `COc1ccc(CN(CCN2CCOCC2)C(=O)c2ccc(C)cc2)cc1OC` it is 6.86% (inactive). `COc1cc(NC(=O)c2cc(-c3ccc(F)cc3OC(C)C)n[nH]2)cc(OC)c1OC`: the inhibition was -1.66% (inactive). For `COCCn1c(C)cc(C(=O)CSc2nc3ccccc3c(=O)n2C(C)COC)c1C` (configuration not stated), the inhibition is 1.34% (inactive). The same measure for `Cc1cc(=O)[nH]c(SCC(=O)Nc2ccc(F)cc2F)n1`: -12.4% (inactive). Turning to `Cc1ccc(-n2c(SCC(=O)Nc3ccc(S(=O)(=O)Nc4nccs4)cc3)nnc2-c2cccnc2)cc1`, the inhibition was 6.22% (inactive).

As to `CCc1nc2c(OCCOc3ccccc3)cccn2c1N(C=O)Cc1ccc(OC)cc1`, the inhibition is -1.53% (inactive). `O=C(CSc1nc2ccccc2nc1N1CCCCC1)N1CCN(S(=O)(=O)c2cccc([N+](=O)[O-])c2)CC1`: the inhibition is -12% (inactive).

For `O=C1Nc2cc(C(=O)N3CCC(N4CCCCC4)CC3)ccc2S/C1=C\c1ccccc1`, the inhibition is 50.2% (active). Regarding `C(=N/Nc1cc(N2CCOCC2)nc(N2CCOCC2)n1)/c1ccccc1`, the inhibition is 50.1% (active). The same measure for `O=[N+]([O-])c1ccccc1NCc1ccc(Cl)cc1`: 7.1% (inactive); for `O=C(NS(=O)(=O)c1cccs1)[C@H]1O[C@@H](n2ccc(=O)[nH]c2=O)[C@H](O)[C@@H]1O`: 0.413% (inactive).

As for `CCOc1ccc(C(CC(=O)O)NC(=O)Cc2ccccc2)cc1OC` (configuration not stated), the inhibition is 0.638% (inactive).

For `CCN(CC)S(=O)(=O)c1ccc(N2CCOCC2)c(NC(=O)C2COc3ccccc3O2)c1` (configuration not stated), the inhibition is -0.001% (inactive). As to `O=C(NCc1ccccc1)[C@@H]1CCCN1C(=O)[C@@H](NS(=O)(=O)c1ccc(F)cc1F)C1CCCCC1`, the inhibition is -1.37% (inactive). Take `CC1(C)Cc2c(sc3nnn(Cc4ccc(Cl)cc4Cl)c(=O)c23)CO1`: the inhibition is 8.41% (inactive). The figure for `COc1cc(/C=C/C(=O)n2cnc3ccccc32)cc(OC)c1OC` is 0.939% (inactive). With `N#Cc1ccc(CSc2ncccn2)cc1`, the inhibition is 67.5% (active). On to `COCC(C)n1c(SCC(=O)NC2CCCCC2C)nc2ccccc2c1=O` (configuration not stated), for which the inhibition is 52.7% (active).

In the case of `CCc1nc2c(OCCOc3ccccc3)cccn2c1N(C)C(=O)c1cccs1`, the inhibition was -0.996% (inactive). With `O=C(CSc1nc2sc3c(c2c(=O)n1-c1ccccc1)CCCC3)NN=Cc1ccc(OCc2ccccc2)cc1`, the inhibition was 6.16% (inactive). The same measure for `NC1=CC(=O)C(=O)c2cccnc21`: 122% (active); for `CN(C)CCNC(=O)c1ccc(-c2cn3c(-c4ccc(Oc5ccccc5)cc4)cnc3cn2)cc1`: 1.51% (inactive); for `CCOC(=O)c1ccccc1OC(=O)Oc1ccccc1C(=O)OCC`: -0.93% (inactive).
